Bioassay records (PubChem BioAssay)
NPYLR7 ag: agonists of mosquito NPYLR7 receptor, primary screen, cell-based, Aedes aegypti, calcium fluorescence, mosquito biting behavior | Aedes aegypti neuropeptide Y-like receptor 7 (NPYLR7) | HEK293T NPYLR7/Galpha15, GCaMP6s calcium fluorescence | activation, % at 10 µM | 270,000 tested, 0.15% active | AID 1259423, 2018; in the data active = activation above about 40%;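 note: 0% = vehicle and 100% = reference agonist at the receptor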
hcGAS lum: Primary biochemical luminescence assay for human cyclic GMP-AMP synthase inhibitors; recombinant h-cGAS, ATP depletion, Kinase-Glo luminescence; 290,000 tested, 0.081% active; inhibition, % at 12.5 µM;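 note: 0% = vehicle reaction and 100% = reaction without DNA for no activity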
Target sequence (Q8N884 whole entry, looked up): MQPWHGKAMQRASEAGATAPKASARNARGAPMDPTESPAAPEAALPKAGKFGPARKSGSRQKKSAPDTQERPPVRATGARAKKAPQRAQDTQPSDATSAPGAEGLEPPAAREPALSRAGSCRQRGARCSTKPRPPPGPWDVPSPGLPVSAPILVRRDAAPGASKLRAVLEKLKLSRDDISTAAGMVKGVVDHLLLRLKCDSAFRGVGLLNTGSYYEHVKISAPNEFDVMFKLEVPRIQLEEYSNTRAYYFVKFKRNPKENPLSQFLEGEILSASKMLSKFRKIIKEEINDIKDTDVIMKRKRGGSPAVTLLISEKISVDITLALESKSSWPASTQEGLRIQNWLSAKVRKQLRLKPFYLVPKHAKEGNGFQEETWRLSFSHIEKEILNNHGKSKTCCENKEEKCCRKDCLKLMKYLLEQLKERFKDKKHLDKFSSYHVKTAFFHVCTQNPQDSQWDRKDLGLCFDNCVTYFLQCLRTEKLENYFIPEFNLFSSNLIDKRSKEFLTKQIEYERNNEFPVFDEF
mcGAS inh: cyclic GMP-AMP synthase inhibitors, mouse, primary biochemical chemiluminescence. Q8C6L5. recombinant cGAS, Kinase-Glo ATP depletion luminescence. inhibition, % at 12.5 µM. 160,000 tested, 0.15% active. AID 1259399, 2018;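 note: 0% = negative control wells and 100% = reference inhibitor with no enzyme activity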
An asterisk follows results filed as active; . = no result given; ! = not confirmed by another sample. The list is not random: actives were taken first. Their share in the collection is about 0.24%. Cut-off read from the data, not from the text of the source, unless noted: active = inhibition above about 40%; inactive = the rest.

SMILES	NPYLR7 ag	hcGAS lum	mcGAS inh
COc1ccc(OC)c(Cc2nnc(CCC(=O)NCc3csc(C(C)C)n3)o2)c1	9	-8	.
CCN1c2ccccc2Sc2cc(C=O)ccc21	8	0	.
O=C1/C(=C/c2ccc3c(c2)OCO3)Oc2c1ccc1c2CN(CC2CCCO2)CO1 (centres undefined)	83*	-6	-7
CN(Cc1cnc(N2CCOCC2)s1)C1CCCc2ccccc21 (centres undefined)	-1	-2	-11
O=C(CCC(=O)c1ccc2c(c1)CCCC2)NC(c1nn[nH]n1)c1cc(F)ccc1F (centres undefined)	2	0	.
COC(=O)n1c(=S)oc2cc(Cl)ccc21	10	6	40*
O=C1Cc2cc3ccccc3cc2C2(CCN(C(=O)c3cccc4cccc(C(=O)O)c34)CC2)N1	1	0	-3
CCn1nnc2cc(C(=O)NCCC3CCCO3)ccc21 (centres undefined)	12	-8	-7
CCOC(=O)c1[nH]c2c([N+](=O)[O-])cc(OCC)cc2c1CCN1C(=O)c2ccccc2C1=O	-7	-2	69*
OCCC1CN(Cc2ccc(Cl)cc2)CCN1C1CCCC1 (centres undefined)	0	-4	.
N=C1/C(=C\c2ccco2)C(=O)N=C2SC(Cc3cccs3)=NN12	-2	52*	.
COC(=O)C1=C(C)NC(C)=C(C(=O)OCC(C)C)C1c1ccccc1[N+](=O)[O-] (centres undefined)	-6	5	58*
O=C(c1nc2sccn2c1CNC1CCCc2ccccc21)N1CCCCCCC1 (centres undefined)	-3	0	0
CCC(CC)NC(=O)c1cc2c(C)nn(C)c2s1	-3	-4	-4
CCc1[nH]n(C(C)(C)C)c(=O)c1C1=C(N2CCCC2)C(=O)N(c2cccc(C)c2)C1=O	-6	0	0
Cn1cc(CN2CCS(=O)(=O)C(C)(C)C2)cn1	3	-18	-16
N#Cc1ccc(-c2ccccc2)nc1SCC(=O)c1ccc(Cl)cc1	8	-1	-5
O=C(NC(c1ccc2ccccc2n1)c1cccs1)C1CCN(CCCN2C(=O)C3CCCCC3C2=O)CC1 (centres undefined)	1	-2	-1
CN(CC1COc2ccccc2O1)C(=O)CN1C(=O)c2ccccc2S1(=O)=O (centres undefined)	2	-6	.
N=C1C(c2nc3ccccc3s2)C(=O)CN1N1C(=O)c2ccccc2C1=O (centres undefined)	3	11	43*
Cc1ccc(CN(Cc2ccc(F)cc2)CC(O)Cc2ccccc2)c(C)c1 (centres undefined)	30	-4	-5
COc1ccc(C(=O)N2CCC(NC(=O)c3nccnc3NC(=O)C(C)C)CC2)cc1	.	-8	-6
O=C(NCCN1CCCCC1)c1ccc(CSc2nc(Cl)cc(N3CCCC3)n2)cc1	5	-6	-4
O=[Si]=O	-3	-9	42*
O=C(O)C(Cc1ccccc1)N1C(=O)/C(=C/c2ccc([N+](=O)[O-])cc2)SC1=S (centres undefined)	6	2	54*
SMILES	NPYLR7 ag	hcGAS lum	mcGAS inh
N#CC1(c2ccccc2)CCN(C(=O)C2CCCCC2C(=O)NC(c2ccccc2)c2ccccc2)CC1 (centres undefined)	2	-8	-5
COc1ccc(OC)c(CCNc2nc3cnc(-c4ccc5c(c4)OCO5)cc3n2C)c1	71*	-7	15
CSc1nc2c(cnn2Cc2ccccc2)c(=O)[nH]1	-5	-8	.
C=c1c(C#N)c2[nH]c(N)c(C#N)c(C)c-2/c1=C\c1ccc(O)cc1	21	11	71*
CCN(CC)C1=CC2=CC(=C(C#N)C#N)CCC2CC1 (centres undefined)	615*	0	-2
Cc1ccc(Nc2nc(NCCN(C)C)nc3nccnc23)c(C)c1	9	-7	.
COc1cc(C=CC(=O)c2ccc(F)cc2)ccc1OC(F)F	-9	1	.
COc1cccc(OC)c1OCCCOc1ccc(Br)cc1Cl	-6	-5	.
CC(C)CN1C(=O)C(=Cc2c(N3CCN(CCO)CC3)nc3ccccn3c2=O)SC1=S	79*	-4	-5
CCOC(=O)C(C#N)=CNc1nc(C(C)=O)cs1	4	53*	64*
Nc1ccc2oc(=O)[nH]c2c1	2	-9	-6
O=C(c1cn(Cc2ccc(F)cc2Cl)nn1)N1CCCCC1c1nccs1 (centres undefined)	-2	-4	.
O=c1oc2c(CN3CCN(CCO)CC3)c(O)ccc2cc1-c1ccc(Cl)cc1	7	-8	-7
Nc1ccc(Oc2ccc([N+](=O)[O-])cc2)cc1	-11	1	.
Cc1ccc2nc(COC(=O)c3cc4c(s3)CCC4)cc(=O)n2c1	1	-7	-6
CN1C(=CC=C2C(=O)CC(C)(C)CC2=O)C(C)(C)c2ccccc21	298*	-8	.
O=C(O)C1CN(c2nc3c(c(C(F)(F)F)n2)CCCC3)CCN1 (centres undefined)	-1	4	.
CCCN1CCc2c(sc3c2c(NC(CC)CO)nc2nnnn23)C1 (centres undefined)	69*	-5	.
CCCCC(CC)CCC(CC(C)C)OS(=O)(=O)O (centres undefined)	-5	42*	.
